Values joined by “and” are separate entries in the source; they are usually repeats but may differ in a detail not shown here. Equal entries are not always repeated. Structures can show the parent of a compound that is named as a salt. ± gives the standard deviation of the averaged measurements.
Legend:
ES2 = assay: cell viability relative to DMSO control (MTS) (fraction of DMSO control); higher = more viable cells / less growth inhibition; details: 10 µM; 48 h
Procedure, shortened: (§1)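 A 367-compound […] library was tested at a final concentration of 10 µM on TOV-21G and ES2 clear cell carcinoma cells (5000 cells per well, 96-well plates, pre-grown 24 h), with control wells receiving vehicle only. Following 48 h of exposure, CellTiter 96 AQueous One Solution was used as the manufacturer directs. This MTS assay gives cell viability as a fraction of the vehicle control.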

TOV-21G = assay: as above; details: 10 µM; 48 h
Procedure, shortened: as §1

Compound	cell viability (ES2)	cell viability (TOV-21G)
N=C(N)NN [Aminoguanidine, HCl]	0.55	0.337
C[C@H](CCC(=O)O)C[C@H](C)C[C@H](C)C(=O)/C=C(\O)[C@H](C)C[C@H](C)C/C=C/[C@@H](C)[C@@H](O)[C@@H](C)[C@@H](O)C[C@@H]1CC[C@@](C)([C@H]2CC[C@@](C)([C@@H](C)O)O2)O1 [Ionomycin]	0.54	0.501
CN1C(=O)CN=C(c2ccc(Cl)cc2)c2cc(Cl)ccc21	1.1	0.825
Cc1sc2c(c1C)C(c1ccc(Cl)cc1)=N[C@@H](CC(=O)OC(C)(C)C)c1nnc(C)n1-2	0.502	0.305
N.N.[Cl][Pt][Cl] [Cisplatin]	0.794	1.09
C[C@]12CCC(=O)C(O)=C1CC[C@@H]1[C@@H]2CC[C@]2(C)C(=O)CC[C@@H]12 [Formestane]	1.11	1.32
C[C@H]1CCC/C=C/[C@@H]2C[C@H](O)C[C@H]2[C@H](O)/C=C/C(=O)O1 [brefeldin A]	0.355	0.407
O=C1NC(=O)c2c1c1c3ccccc3n3c1c1c2c2ccccc2n1[C@H]1CC[C@@H]3O1	0.973 and 1.25	1.01 and 1.24
CN(N=O)c1cc(O)ccc1O [Dephostatin]	1.14	1.02
C[C@@]1(CO)[C@H](O)CC[C@@]2(C)[C@H]1CC[C@H]1C[C@@H]3C[C@@]12CC[C@]3(O)CO [Aphidicolin]	0.419	0.869
CC(C)(O)/C=C/C(=O)[C@](C)(O)[C@H]1[C@H](O)C[C@@]2(C)[C@@H]3CC=C4[C@@H](C=C(O)C(=O)C4(C)C)[C@]3(C)C(=O)C[C@]12C [Cucurbitacin I]	0.393	0.328
C/C(O)=C(\C#N)C(=O)Nc1cc(Br)ccc1Br	1.06 ± 0.013	1.34 ± 0.19
C=C(C)[C@H]1Cc2c(ccc3c2O[C@@H]2COc4cc(OC)c(OC)cc4[C@@H]2C3=O)O1 [Rotenone]	0.491	0.666
COc1ccc(C[C@H]2NC[C@H](O)[C@H]2OC(C)=O)cc1 [anisomycin]	0.394	0.372
CC[C@H]1/C=C/C=C/C[C@@H](C)[C@H](O)[C@@](C)(O)C(=O)[C@@H](C)[C@H](O)[C@@H](C)C(=O)[C@@H](C)[C@H](O)[C@@H](C)/C=C/C(=O)O[C@@H]2[C@H](C)[C@H](CC1)O[C@]1(CC[C@H](C)[C@H](C[C@@H](C)O)O1)[C@H]2C [Oligomycin]	0.67	0.535
C#CCN(C)C(C)Cc1ccccc1 (centres undefined) [Deprenyl]	1.12	1.01
CC(C)(C)c1cc(C=C(C#N)C#N)cc(Br)c1O	0.94 ± 0.18	1.09 ± 0.034
CNc1ccc2oc(C[C@H]3O[C@@]4(CC[C@H]3C)O[C@H]([C@H](C)C(=O)c3ccc[nH]3)[C@H](C)C[C@H]4C)nc2c1C(=O)O	0.425	0.284
O[C@H]1[C@H]2[C@H](O)CCCN2C[C@H]1O [Swainsonine]	0.98	0.689
NC(=S)N/N=C\c1coc2ccccc2c1=O.[Cl][Cu][Cl] [Akt Inhibitor XI]	1.23	0.935
O=C1C2CCN(CC2)C1(CO)CO	1.01	1.1
COc1ccc2c3c([nH]c2c1)[C@H](C=C(C)C)N1C(=O)[C@@H]2CCCN2C(=O)[C@@H]1C3 [Fumitremorgin C]	0.945	0.838
CC1=C2C(=O)[C@H]3[C@@H](CC=C4C[C@@H](O)CC[C@@]43C)[C@@H]2CC[C@]12O[C@@H]1C[C@H](C)CN[C@H]1[C@H]2C [Jervine]	1.04	1.64
CO[C@@H]1C[C@@H](C[C@H]2CC[C@H](C)[C@H]([C@@H](C)C(=O)O)O2)O[C@]2(O[C@](C)([C@H]3CC[C@@](C)([C@@H]4O[C@@H]([C@H]5O[C@@](O)(CO)[C@H](C)C[C@@H]5C)C[C@@H]4C)O3)C[C@H]2C)[C@@H]1C [Nigericin]	0.437	0.344
C=C1[C@@H](C)[C@H]2[C@H](Cc3ccccc3)NC(=O)[C@]23[C@H](OC(C)=O)/C=C/[C@@](C)(O)C(=O)[C@@H](C)C/C=C/[C@H]3[C@@H]1O [Cytochalasin D]	0.498	0.472
C[C@@]12C(=O)OC(=O)[C@]1(C)[C@H]1CC[C@@H]2O1 [Cantharidin]	0.495	0.403
CC(=O)N[C@H]1[C@@H](O[C@@H]2O[C@H](CC(O)[C@H]3O[C@@H](n4ccc(=O)[nH]c4=O)[C@H](O)[C@@H]3O)[C@H](O)[C@H](O)[C@H]2NC(=O)/C=C/CC(C)C)O[C@H](CO)[C@@H](N)[C@@H]1O (some centres undefined) [Tunicamycin]	1.19	1.03

Reference: the supplement of paper PMC12669797
